Data on 1 sequence can be found in PMC7862700, “An all-to-all approach to the identification of sequence-specific readers for epigenetic DNA modifications on cytosine”.

Common to all, as to assay: DAPPL (digital affinity profiling via proximity ligation, sequencing); 10 mM Tris-HCl pH 7.5, 50 mM NaCl, 1 mM DTT, 4% glycerol, room temperature, 30 min; GST-TFs on glutathione beads, 16-mer random dsDNA library, 0.1% formaldehyde crosslink after washing; high values mean tight binding
One test deals with T1, FEV (Homo sapiens, UniProt Q99581 1-238).
T1 sequence: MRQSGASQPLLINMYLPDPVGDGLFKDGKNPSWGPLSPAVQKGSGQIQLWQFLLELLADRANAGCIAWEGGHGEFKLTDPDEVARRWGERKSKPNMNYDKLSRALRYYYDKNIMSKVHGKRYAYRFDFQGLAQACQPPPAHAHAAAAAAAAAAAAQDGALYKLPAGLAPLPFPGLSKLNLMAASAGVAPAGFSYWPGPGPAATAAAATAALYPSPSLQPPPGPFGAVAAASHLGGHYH
As to conditions: protein: recombinant; tags: N-terminal GST; dsDNA, one strand shown. The procedure, abridged: (§1)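 Binding signal is each hexamer's read frequency for a factor divided by its frequency in the tag-only sample. The factors were GST-fused human transcription factors from yeast, captured on glutathione beads, DNA-barcoded and pooled with that sample. Pools were incubated with 200 nmole of a random double-stranded 16-mer DNA library in Tris/NaCl/DTT/glycerol buffer at room temperature for 30 min, then washed, crosslinked with 0.1% formaldehyde, proximity-ligated with BsaI/T4 ligase (1 h, 37 °C), PCR-amplified and sequenced on an Illumina NextSeq500.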

Another test has as its target ETV5 (Homo sapiens, UniProt P41161 1-510). As to conditions: protein: recombinant; tags: N-terminal GST; dsDNA, one strand shown. The procedure, abridged:
as §1

For another test, the target named is HSF1 (Homo sapiens, UniProt Q00613 1-529). As to conditions: protein: recombinant; tags: N-terminal GST; chain copies: 3; dsDNA, one strand shown. The procedure, abridged:
as §1

The target in a further test is T2, SPIC (Homo sapiens, UniProt Q8N5J4 1-248).
T2 sequence: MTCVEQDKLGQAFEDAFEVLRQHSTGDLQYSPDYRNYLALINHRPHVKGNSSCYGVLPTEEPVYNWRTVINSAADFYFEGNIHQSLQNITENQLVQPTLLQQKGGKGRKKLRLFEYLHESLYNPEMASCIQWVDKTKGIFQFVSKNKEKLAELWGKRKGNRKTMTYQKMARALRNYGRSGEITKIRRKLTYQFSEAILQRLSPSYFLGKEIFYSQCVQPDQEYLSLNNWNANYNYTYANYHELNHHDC
As to conditions: protein: recombinant; tags: N-terminal GST; dsDNA, one strand shown. Summed up: as §1

For a further test, the target named is ELF4 (Homo sapiens, UniProt Q99607 1-663). As to conditions: protein: recombinant; tags: N-terminal GST; dsDNA, one strand shown. Summed up: as §1
The next test concerns the target T3, ELK4 (Homo sapiens, UniProt P28324-2 1-405).
T3 sequence: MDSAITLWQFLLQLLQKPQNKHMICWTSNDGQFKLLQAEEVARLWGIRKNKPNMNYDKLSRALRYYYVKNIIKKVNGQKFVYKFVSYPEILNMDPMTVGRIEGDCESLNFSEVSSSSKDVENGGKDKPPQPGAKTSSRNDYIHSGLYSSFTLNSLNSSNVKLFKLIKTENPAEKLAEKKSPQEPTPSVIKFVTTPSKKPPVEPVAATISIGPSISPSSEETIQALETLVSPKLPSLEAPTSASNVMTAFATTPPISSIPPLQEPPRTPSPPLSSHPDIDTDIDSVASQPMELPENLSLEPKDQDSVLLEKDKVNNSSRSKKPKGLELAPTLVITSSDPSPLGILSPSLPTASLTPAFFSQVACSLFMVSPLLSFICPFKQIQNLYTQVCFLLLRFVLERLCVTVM
As to conditions: protein: recombinant; tags: N-terminal GST; dsDNA, one strand shown. The procedure, abridged:
as §1

Another test concerns the target T4, ETV2 (Homo sapiens, UniProt O00321 1-342).
T4 sequence: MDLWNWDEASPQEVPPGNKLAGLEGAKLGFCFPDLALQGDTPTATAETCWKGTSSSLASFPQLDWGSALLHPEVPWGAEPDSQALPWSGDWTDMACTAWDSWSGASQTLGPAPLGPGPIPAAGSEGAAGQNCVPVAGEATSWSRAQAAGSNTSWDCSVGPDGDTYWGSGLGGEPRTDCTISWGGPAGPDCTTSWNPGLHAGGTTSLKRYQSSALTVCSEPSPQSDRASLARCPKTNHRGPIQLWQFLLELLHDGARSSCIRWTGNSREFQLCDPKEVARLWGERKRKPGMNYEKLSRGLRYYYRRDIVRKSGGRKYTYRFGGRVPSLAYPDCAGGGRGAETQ
As to conditions: protein: recombinant; tags: N-terminal GST; dsDNA, one strand shown. The procedure, abridged:
as §1

The target of the next test is T5, ELF3 (Homo sapiens, UniProt P78545 1-371).
T5 sequence: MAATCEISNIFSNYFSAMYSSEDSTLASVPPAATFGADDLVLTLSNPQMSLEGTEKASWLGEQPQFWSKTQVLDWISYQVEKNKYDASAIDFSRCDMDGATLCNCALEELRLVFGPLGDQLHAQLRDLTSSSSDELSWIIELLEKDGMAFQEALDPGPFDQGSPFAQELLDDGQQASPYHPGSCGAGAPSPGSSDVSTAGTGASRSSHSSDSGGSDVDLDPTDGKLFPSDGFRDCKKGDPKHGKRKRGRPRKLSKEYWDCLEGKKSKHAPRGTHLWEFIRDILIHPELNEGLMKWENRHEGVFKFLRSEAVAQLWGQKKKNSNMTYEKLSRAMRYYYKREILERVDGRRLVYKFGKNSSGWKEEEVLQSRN
As to conditions: protein: recombinant; tags: N-terminal GST; dsDNA, one strand shown. The procedure, abridged:
as §1

The target in a further test is CRX (Homo sapiens, UniProt O43186 1-299). As to conditions: protein: recombinant; tags: N-terminal GST; dsDNA, one strand shown. The procedure, abridged:
as §1

The next test addresses ETV1 (Homo sapiens, UniProt P50549 1-477). As to conditions: protein: recombinant; tags: N-terminal GST; dsDNA, one strand shown. The procedure, abridged:
as §1

In a further test the target is T6, ERF (Homo sapiens, UniProt P50548 1-548).
T6 sequence: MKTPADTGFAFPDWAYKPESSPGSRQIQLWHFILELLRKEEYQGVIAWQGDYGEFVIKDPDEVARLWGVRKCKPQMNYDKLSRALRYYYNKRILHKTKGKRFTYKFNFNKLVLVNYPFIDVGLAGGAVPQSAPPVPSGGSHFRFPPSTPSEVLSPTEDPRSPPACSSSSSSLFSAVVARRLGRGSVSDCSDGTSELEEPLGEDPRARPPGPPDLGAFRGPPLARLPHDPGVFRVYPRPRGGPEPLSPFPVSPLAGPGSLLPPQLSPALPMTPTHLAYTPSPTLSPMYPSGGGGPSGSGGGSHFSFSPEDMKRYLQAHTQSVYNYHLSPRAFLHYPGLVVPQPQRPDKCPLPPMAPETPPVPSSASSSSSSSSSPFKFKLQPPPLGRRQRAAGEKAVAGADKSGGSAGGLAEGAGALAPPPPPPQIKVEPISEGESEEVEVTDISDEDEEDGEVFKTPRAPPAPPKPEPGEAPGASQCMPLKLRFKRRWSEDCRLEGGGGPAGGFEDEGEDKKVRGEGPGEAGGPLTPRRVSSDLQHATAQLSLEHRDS
As to conditions: protein: recombinant; tags: N-terminal GST; dsDNA, one strand shown. The procedure, abridged: as §1

The next test deals with T7, ETV3L (Homo sapiens, UniProt Q6ZN32 1-361).
T7 sequence: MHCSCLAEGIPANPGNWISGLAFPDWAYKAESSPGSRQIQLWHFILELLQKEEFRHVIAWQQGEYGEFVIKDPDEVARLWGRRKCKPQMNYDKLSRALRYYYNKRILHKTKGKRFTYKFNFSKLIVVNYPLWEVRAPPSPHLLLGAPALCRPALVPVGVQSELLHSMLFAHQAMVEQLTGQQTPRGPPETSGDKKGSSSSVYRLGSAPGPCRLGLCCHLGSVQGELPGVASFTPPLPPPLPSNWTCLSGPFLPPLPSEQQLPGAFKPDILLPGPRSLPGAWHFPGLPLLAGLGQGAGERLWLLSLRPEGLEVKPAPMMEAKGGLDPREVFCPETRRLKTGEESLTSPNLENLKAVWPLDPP
As to conditions: protein: recombinant; tags: N-terminal GST; dsDNA, one strand shown. The procedure, abridged: as §1

For the next test, the target named is T8, ETS2 (Homo sapiens, UniProt P15036 1-469).
T8 sequence: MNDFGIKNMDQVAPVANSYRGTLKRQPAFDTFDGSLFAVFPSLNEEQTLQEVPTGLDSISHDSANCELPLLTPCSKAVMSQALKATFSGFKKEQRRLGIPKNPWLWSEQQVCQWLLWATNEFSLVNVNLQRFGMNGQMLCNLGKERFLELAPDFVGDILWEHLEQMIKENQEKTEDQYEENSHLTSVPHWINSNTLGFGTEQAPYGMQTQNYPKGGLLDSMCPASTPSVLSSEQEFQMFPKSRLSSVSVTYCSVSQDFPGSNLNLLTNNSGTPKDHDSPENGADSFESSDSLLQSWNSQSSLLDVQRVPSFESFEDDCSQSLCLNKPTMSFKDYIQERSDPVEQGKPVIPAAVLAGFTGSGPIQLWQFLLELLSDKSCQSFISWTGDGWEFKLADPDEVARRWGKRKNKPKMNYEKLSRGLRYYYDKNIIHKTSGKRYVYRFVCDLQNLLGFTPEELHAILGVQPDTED
As to conditions: protein: recombinant; tags: N-terminal GST; dsDNA, one strand shown. The procedure, abridged:
as §1

For a further test, the target named is T9, SPDEF (Homo sapiens, UniProt O95238 1-335).
T9 sequence: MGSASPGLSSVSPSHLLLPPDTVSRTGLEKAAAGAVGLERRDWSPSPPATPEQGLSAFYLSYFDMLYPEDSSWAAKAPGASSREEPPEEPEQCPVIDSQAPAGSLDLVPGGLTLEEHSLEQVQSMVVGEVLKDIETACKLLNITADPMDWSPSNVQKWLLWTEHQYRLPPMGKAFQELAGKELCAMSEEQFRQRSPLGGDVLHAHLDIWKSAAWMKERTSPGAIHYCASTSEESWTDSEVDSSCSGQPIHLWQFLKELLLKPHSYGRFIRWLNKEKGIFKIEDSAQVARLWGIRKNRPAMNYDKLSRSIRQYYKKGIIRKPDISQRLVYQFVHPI
As to conditions: protein: recombinant; tags: N-terminal GST; dsDNA, one strand shown. Summed up: as §1

A further test has as its target T10, ETV7 (Homo sapiens, UniProt Q9Y603 1-341).
T10 sequence: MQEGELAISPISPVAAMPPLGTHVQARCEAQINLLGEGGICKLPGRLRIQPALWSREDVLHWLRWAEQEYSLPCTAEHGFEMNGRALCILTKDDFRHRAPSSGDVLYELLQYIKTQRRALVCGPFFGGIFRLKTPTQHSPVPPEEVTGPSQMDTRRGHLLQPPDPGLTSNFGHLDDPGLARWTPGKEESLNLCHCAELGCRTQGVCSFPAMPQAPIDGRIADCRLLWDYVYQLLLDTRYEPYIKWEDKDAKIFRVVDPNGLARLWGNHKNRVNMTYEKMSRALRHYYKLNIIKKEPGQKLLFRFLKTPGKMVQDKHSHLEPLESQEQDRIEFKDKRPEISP
As to conditions: protein: recombinant; tags: N-terminal GST; dsDNA, one strand shown. The procedure, abridged: as §1

Another test has as its target T11, ELF5 (Homo sapiens, UniProt Q9UKW6-2 1-255).
T11 sequence: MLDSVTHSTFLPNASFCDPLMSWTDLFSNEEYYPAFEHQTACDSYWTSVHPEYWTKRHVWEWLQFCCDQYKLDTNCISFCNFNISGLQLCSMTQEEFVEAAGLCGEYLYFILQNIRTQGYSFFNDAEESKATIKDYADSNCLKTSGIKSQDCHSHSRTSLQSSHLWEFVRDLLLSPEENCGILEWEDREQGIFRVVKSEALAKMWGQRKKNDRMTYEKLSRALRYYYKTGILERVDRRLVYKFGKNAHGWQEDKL
As to conditions: protein: recombinant; tags: N-terminal GST; dsDNA, one strand shown. The procedure, abridged: as §1

The target in the next test is T12, ETV3 (Homo sapiens, UniProt P41162-2 1-143).
T12 sequence: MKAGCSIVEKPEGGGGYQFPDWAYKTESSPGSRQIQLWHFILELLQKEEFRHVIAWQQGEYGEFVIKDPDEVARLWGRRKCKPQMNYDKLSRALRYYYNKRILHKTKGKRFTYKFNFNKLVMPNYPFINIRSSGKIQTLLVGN
As to conditions: protein: recombinant; tags: N-terminal GST; dsDNA, one strand shown. The procedure, abridged:
as §1

The next test deals with ETV6 (Homo sapiens, UniProt P41212 1-452). As to conditions: protein: recombinant; tags: N-terminal GST; dsDNA, one strand shown. The procedure, abridged: as §1
Sequence of ETV6 (P41212 whole entry): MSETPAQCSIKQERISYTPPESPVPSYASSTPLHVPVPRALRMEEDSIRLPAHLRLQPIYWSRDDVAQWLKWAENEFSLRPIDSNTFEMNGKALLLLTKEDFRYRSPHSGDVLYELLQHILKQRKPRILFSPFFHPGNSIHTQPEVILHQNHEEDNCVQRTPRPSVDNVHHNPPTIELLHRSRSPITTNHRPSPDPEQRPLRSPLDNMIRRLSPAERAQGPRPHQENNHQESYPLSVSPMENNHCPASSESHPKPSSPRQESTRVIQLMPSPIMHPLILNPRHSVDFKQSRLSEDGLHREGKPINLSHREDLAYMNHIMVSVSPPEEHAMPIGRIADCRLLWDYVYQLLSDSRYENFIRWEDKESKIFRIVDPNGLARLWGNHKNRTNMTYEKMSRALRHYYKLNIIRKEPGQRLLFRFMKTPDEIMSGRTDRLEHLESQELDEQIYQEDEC

Sequence of CRX (O43186 whole entry): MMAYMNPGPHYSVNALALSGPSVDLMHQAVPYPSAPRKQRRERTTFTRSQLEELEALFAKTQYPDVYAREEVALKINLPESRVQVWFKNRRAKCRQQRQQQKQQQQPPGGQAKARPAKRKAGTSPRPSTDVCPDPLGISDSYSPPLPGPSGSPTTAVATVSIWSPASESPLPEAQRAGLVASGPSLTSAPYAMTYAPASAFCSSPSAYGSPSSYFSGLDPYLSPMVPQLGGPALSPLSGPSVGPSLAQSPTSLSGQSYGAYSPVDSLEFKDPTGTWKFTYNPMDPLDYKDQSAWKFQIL
Sequence of HSF1 (Q00613 whole entry): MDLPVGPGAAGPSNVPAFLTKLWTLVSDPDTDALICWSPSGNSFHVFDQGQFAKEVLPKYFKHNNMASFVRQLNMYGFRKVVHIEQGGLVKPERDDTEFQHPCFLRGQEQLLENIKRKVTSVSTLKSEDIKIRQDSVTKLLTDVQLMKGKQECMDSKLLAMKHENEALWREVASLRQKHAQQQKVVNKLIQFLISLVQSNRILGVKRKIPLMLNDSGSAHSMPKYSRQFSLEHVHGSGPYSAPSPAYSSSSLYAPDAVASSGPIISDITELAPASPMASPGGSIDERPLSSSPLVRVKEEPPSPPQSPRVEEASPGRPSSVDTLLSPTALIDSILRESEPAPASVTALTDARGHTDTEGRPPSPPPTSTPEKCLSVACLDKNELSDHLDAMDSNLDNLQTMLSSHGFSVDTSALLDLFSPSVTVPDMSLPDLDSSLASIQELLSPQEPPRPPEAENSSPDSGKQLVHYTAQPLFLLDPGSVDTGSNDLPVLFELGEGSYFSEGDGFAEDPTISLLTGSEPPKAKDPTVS
Sequence of ELF4 (Q99607 whole entry): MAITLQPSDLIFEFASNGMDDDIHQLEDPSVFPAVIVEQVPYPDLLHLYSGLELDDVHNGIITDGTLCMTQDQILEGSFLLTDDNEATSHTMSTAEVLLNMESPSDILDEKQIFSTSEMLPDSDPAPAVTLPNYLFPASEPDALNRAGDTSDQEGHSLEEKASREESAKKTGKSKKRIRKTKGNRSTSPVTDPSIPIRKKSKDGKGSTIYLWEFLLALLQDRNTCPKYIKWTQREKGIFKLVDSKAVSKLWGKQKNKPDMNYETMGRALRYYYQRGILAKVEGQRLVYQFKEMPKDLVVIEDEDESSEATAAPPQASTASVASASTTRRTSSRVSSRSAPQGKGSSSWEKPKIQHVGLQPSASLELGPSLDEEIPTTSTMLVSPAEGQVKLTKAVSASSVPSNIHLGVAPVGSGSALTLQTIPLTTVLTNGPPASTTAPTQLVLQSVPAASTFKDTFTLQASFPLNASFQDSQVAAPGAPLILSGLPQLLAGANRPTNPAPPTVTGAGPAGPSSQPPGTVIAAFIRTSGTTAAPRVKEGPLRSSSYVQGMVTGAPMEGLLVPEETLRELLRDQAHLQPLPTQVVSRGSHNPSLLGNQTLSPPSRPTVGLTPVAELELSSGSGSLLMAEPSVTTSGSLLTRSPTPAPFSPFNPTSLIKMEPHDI
Sequence of ETV1 (P50549 whole entry): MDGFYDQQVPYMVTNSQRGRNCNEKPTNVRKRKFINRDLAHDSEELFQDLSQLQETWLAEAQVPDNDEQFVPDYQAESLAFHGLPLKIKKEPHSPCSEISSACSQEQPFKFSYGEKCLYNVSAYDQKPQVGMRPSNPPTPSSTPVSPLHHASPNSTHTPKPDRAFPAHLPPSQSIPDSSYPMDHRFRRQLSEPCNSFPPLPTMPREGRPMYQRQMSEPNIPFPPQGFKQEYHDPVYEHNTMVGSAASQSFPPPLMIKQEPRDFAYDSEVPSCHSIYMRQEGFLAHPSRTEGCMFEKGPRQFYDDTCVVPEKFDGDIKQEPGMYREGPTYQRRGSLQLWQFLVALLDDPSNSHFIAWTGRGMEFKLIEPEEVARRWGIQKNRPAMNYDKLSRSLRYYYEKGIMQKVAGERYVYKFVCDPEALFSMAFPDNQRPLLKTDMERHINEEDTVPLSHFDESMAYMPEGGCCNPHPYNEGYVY
Sequence of ETV5 (P41161 whole entry): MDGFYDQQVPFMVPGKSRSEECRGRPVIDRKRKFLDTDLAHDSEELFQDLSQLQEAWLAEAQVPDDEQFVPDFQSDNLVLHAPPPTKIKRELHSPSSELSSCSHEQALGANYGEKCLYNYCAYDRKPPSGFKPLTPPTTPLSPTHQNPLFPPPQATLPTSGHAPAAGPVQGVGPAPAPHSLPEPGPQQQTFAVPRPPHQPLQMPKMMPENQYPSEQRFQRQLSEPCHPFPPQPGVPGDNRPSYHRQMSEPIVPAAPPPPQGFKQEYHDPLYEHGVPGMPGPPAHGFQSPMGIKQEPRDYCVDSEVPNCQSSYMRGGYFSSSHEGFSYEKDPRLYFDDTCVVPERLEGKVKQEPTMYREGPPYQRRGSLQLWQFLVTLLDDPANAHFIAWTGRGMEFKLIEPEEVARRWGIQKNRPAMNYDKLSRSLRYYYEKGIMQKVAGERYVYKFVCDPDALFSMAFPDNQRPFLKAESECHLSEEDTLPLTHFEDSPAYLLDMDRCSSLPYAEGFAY

In the case of ACTCAA, the binding signal was 1.23 fold enrichment (6-mer frequency, TF over GST control) with FEV; 1.16 fold enrichment (6-mer frequency, TF over GST control) in the test with ETV5; 1.07 fold enrichment (6-mer frequency, TF over GST control) with HSF1; 1.17 fold enrichment (6-mer frequency, TF over GST control) with SPIC; 1.16 fold enrichment (6-mer frequency, TF over GST control) with ELF4; 1.18 fold enrichment (6-mer frequency, TF over GST control) with ELK4. Moreover, the binding signal with ETV2 is 1.15 fold enrichment (6-mer frequency, TF over GST control); with ELF3, 1.12 fold enrichment (6-mer frequency, TF over GST control); in the test with CRX, 1.12 fold enrichment (6-mer frequency, TF over GST control); in the test with ETV1 it was 1.15 fold enrichment (6-mer frequency, TF over GST control); with ERF, 1.16 fold enrichment (6-mer frequency, TF over GST control); in the test with ETV3L, 1.21 fold enrichment (6-mer frequency, TF over GST control). Besides, the binding signal with ETS2 is 1.23 fold enrichment (6-mer frequency, TF over GST control); in the test with SPDEF it was 1.16 fold enrichment (6-mer frequency, TF over GST control); with ETV7 it was 1.05 fold enrichment (6-mer frequency, TF over GST control); with ELF5, 1.15 fold enrichment (6-mer frequency, TF over GST control); in the test with ETV3, 1.13 fold enrichment (6-mer frequency, TF over GST control); with ETV6, 1.26 fold enrichment (6-mer frequency, TF over GST control).
